Values joined by “and” are separate entries in the source; they are usually repeats but may differ in a detail not shown here. Equal values may be shown once. The campaign covered roughly 5,500 compounds. About 2,000 (36%) were called active. Inconclusive results (about 18%) are left out. No stated cut-off is given here; in the data, active means normalized growth mostly below about 0.91 (no sharp cut-off); inconclusive means no clear call, values can overlap the other calls; inactive means mostly above about 0.92. This is one part of the list.
Experiment: chemical genetic growth profiling, strain panel (AID 1159580);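 further: tested at 20 µM; growth read once vehicle control cultures reached saturation at 30 °C; 1 = growth at the plate median or of vehicle wells; lower values mean less growth of the strain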
Settings: growth OD

Measured: normalized growth

O=c1[nH]oc2c1CCNC2
inactive: S. cerevisiae deletion strains, locus YKL009W, strain mrt4, hits give low values 0.992 | S. cerevisiae deletion strains, locus YKL068W, hits give low values 0.982 | S. cerevisiae deletion strains, locus YKL085W, strain MDH1 (second series), hits give low values 1.03 | S. cerevisiae deletion strains, locus YKL085W, strain MDH1, hits give low values 1.03 | S. cerevisiae deletion strains, locus YKL160W, strain elf1, hits give low values 0.99 | S. cerevisiae deletion strains, locus YKL190W, strain CNB1, hits give low values 1.01 | S. cerevisiae deletion strains, locus YKR001C, strain vps1, hits give low values 0.977 | S. cerevisiae deletion strains, locus YKR026C, strain gcn3, hits give low values 1 | S. cerevisiae deletion strains, locus YKR091W, strain srl3, hits give low values 1 | S. cerevisiae deletion strains, locus YLL001W, strain dnm1, hits give low values 0.973 | S. cerevisiae deletion strains, locus YLL026W, hits give low values 0.989 | S. cerevisiae deletion strains, locus YLL041C, strain sdh2, hits give low values 1.01 | S. cerevisiae deletion strains, locus YLR027C, strain aat2, hits give low values 0.99 | S. cerevisiae deletion strains, locus YLR039C, strain RIC1, hits give low values 1.01 | S. cerevisiae deletion strains, locus YLR058C, strain SHM2, hits give low values 0.999 | S. cerevisiae deletion strains, locus YLR102C, strain apc9, hits give low values 0.982 | S. cerevisiae deletion strains, locus YLR113W, strain HOG1, hits give low values 0.974 | S. cerevisiae deletion strains, locus YLR221C, strain rsa3, hits give low values 0.999 | S. cerevisiae deletion strains, locus YLR258W, strain gsy2, hits give low values 1 | S. cerevisiae deletion strains, locus YLR262C, strain YPT6 (second series), hits give low values 1 | S. cerevisiae deletion strains, locus YLR262C, strain YPT6, hits give low values 0.993 | S. cerevisiae deletion strains, locus YLR268W, strain sec22, hits give low values 1.01 | S. cerevisiae deletion strains, locus YLR320W, strain mms22, hits give low values 1.01 | S. cerevisiae deletion strains, locus YLR330W, strain CHS5, hits give low values 0.986 | S. cerevisiae deletion strains, locus YLR342W, strain FKS1 (second series), hits give low values 0.989 | S. cerevisiae deletion strains, locus YLR342W, strain FKS1, hits give low values 0.975 | S. cerevisiae deletion strains, locus YLR357W, strain rsc2, hits give low values 0.957 | S. cerevisiae deletion strains, locus YLR370C, strain arc18, hits give low values 1 | S. cerevisiae deletion strains, locus YLR371W, strain rom2, hits give low values 0.975 | S. cerevisiae deletion strains, locus YLR384C, strain iki3, hits give low values 0.999 | S. cerevisiae deletion strains, locus YLR418C, strain cdc73, hits give low values 1.05 | S. cerevisiae deletion strains, locus YML016C, strain PPZ1, hits give low values 1.01 | S. cerevisiae deletion strains, locus YML032C, strain rad52, hits give low values 0.954 | S. cerevisiae deletion strains, locus YML120C, strain ndi1, hits give low values 0.993 | S. cerevisiae deletion strains, locus YML124C, strain tub3, hits give low values 0.987 | S. cerevisiae deletion strains, locus YMR058W, strain fet3, hits give low values 1.01 | S. cerevisiae deletion strains, locus YMR078C, strain ctf18, hits give low values 0.97 | S. cerevisiae deletion strains, locus YMR125W, strain sto1, hits give low values 0.989 | S. cerevisiae deletion strains, locus YMR129W, hits give low values 0.996 | S. cerevisiae deletion strains, locus YMR205C, strain PFK2, hits give low values 0.992 | S. cerevisiae deletion strains, locus YMR223W, strain ubp8, hits give low values 0.967 | S. cerevisiae deletion strains, locus YMR231W, strain pep5, hits give low values 0.995 | S. cerevisiae deletion strains, locus YMR263W, strain SAP30, hits give low values 1.02 | S. cerevisiae deletion strains, locus YMR307W, strain GAS1, hits give low values 1.06 and 0.998 | S. cerevisiae deletion strains, locus YNL067W, strain RPL9B, hits give low values 1.03 | S. cerevisiae deletion strains, locus YNL071W, strain lat1, hits give low values 1.01 | S. cerevisiae deletion strains, locus YNL128W, strain TEP1, hits give low values 1.03 | S. cerevisiae deletion strains, locus YNL153C, strain GIM3, hits give low values 1.03 | S. cerevisiae deletion strains, locus YNL175C, strain NOP13, hits give low values 1.02 | S. cerevisiae deletion strains, locus YNL183C, strain NPR1, hits give low values 0.924 | S. cerevisiae deletion strains, locus YNL197C, strain WHI3, hits give low values 1.05 | S. cerevisiae deletion strains, locus YNL209W, strain ssb2, hits give low values 0.999 | S. cerevisiae deletion strains, locus YNL224C, strain SQS1, hits give low values 1.02 | S. cerevisiae deletion strains, locus YNL233W, strain BNI4, hits give low values 1.04 | S. cerevisiae deletion strains, locus YNL248C, strain rpa49, hits give low values 1.01 | S. cerevisiae deletion strains, locus YNL250W, strain rad50, hits give low values 0.966 | S. cerevisiae deletion strains, locus YNL271C, strain bni1, hits give low values 0.989 | S. cerevisiae deletion strains, locus YNL298W, strain CLA4, hits give low values 0.962 | S. cerevisiae deletion strains, locus YNL307C, strain MCK1, hits give low values 0.988 | S. cerevisiae deletion strains, locus YNL322C, strain KRE1 (second series), hits give low values 0.995 | S. cerevisiae deletion strains, locus YNL322C, strain KRE1, hits give low values 0.999 | S. cerevisiae deletion strains, locus YNR049C, strain mso1, hits give low values 1 | S. cerevisiae deletion strains, locus YNR052C, strain pop2, hits give low values 0.955 | S. cerevisiae deletion strains, locus YOL006C, strain TOP1, hits give low values 1.09 | S. cerevisiae deletion strains, locus YOL012C, strain htz1 1.13 | S. cerevisiae deletion strains, locus YOL147C, strain pex11, hits give low values 0.979 | S. cerevisiae deletion strains, locus YOR001W, strain rrp6, hits give low values 0.991 | S. cerevisiae deletion strains, locus YOR061W, strain CKA2, hits give low values 1 | S. cerevisiae deletion strains, locus YOR069W, strain VPS5, hits give low values 0.993 | S. cerevisiae deletion strains, locus YOR070C, strain gyp1, hits give low values 0.999 | S. cerevisiae deletion strains, locus YOR080W, strain dia2, hits give low values 0.998 | S. cerevisiae deletion strains, locus YOR083W, strain WHI5 (second series), hits give low values 1 | S. cerevisiae deletion strains, locus YOR083W, strain WHI5, hits give low values 0.976 | S. cerevisiae deletion strains, locus YOR106W, strain vam3, hits give low values 1 | S. cerevisiae deletion strains, locus YOR136W, strain idh2, hits give low values 0.975 | S. cerevisiae deletion strains, locus YOR144C, strain elg1, hits give low values 0.989 | S. cerevisiae deletion strains, locus YOR184W, strain ser1, hits give low values 0.955 | S. cerevisiae deletion strains, locus YOR231W, strain MKK1, hits give low values 1.01 | S. cerevisiae deletion strains, locus YOR265W, strain rbl2, hits give low values 0.994 | S. cerevisiae deletion strains, locus YOR270C, strain vph1, hits give low values 1.04 | S. cerevisiae deletion strains, locus YOR290C, strain snf2, hits give low values 0.995 | S. cerevisiae deletion strains, locus YOR316C, strain cot1, hits give low values 0.995 | S. cerevisiae deletion strains, locus YPL051W, strain arl3, hits give low values 0.996 | S. cerevisiae deletion strains, locus YPL055C, strain LGE1, hits give low values 1.07 and 1.01 | S. cerevisiae deletion strains, locus YPL078C, strain atp4, hits give low values 0.992 | S. cerevisiae deletion strains, locus YPL106C, strain sse1, hits give low values 0.985 | S. cerevisiae deletion strains, locus YPL240C, strain hsp82, hits give low values 1.01 | S. cerevisiae deletion strains, locus YPL241C, strain CIN2, hits give low values 0.996 | S. cerevisiae deletion strains, locus YPL256C, strain CLN2, hits give low values 1.01 | S. cerevisiae deletion strains, locus YPR119W, strain clb2, hits give low values 0.985 | S. cerevisiae deletion strains, locus YPR141C, strain kar3, hits give low values 0.972 | S. cerevisiae deletion strains, locus YPR163C, strain tif3, hits give low values 0.968 | S. cerevisiae deletion strains, locus YPR167C, strain met16, hits give low values 0.993 | S. cerevisiae deletion strains, strain wtn01, hits give low values 1.01 | S. cerevisiae strains, strain wild type, hits give low values 0.998

From PubChem BioAssay AID1159580 (chemical genetic matrix, 2015)
